Data taken from PubChem BioAssay (EPA / NIEHS).
Inconclusive results are not listed. Activity calls are given as the source filed them. Rule for the calls, unless noted: active = hit-call score of the fitted dose curve at least 0.9, where 1 is the maximum; inactive = score below 0.9.

How the values were obtained:
CD69, CD69 (gene 969) = experiment: BSK_LPS_CD69: BioMAP Diversity Plus: LPS Assay for CD69 Biomarker Activity (AID 2284303); conditions: primary human HUVEC with PBMC
Experimental: BSK_LPS is a cell-based, multiplexed-readout assay that uses umbilical vein endothelium and peripheral blood mononuclear cells, a human vascular primary cell co-culture, with measurements taken at 24 hours after chemical dosing in a 96-well plate.BSK_LPS_CD69 is an assay component measured in the BSK_LPS assay. It measures CD69 antibody related to regulation of gene expression using ELISA technology.Data from the assay component BSK_LPS_CD69 was analyzed at the endpoint, BSK_LPS_CD69, in the positive analysis fitting direction relative to DMSO as the negative control and baseline of activity. Using a type of binding reporter, gain or loss-of-signal activity can be used to understand protein changes. To generalize the intended target to other relatable targets, this assay endpoint is annotated to the 'cytokine' intended target family, where the subfamily is 'inflammatory factor'.
The levels of cell surface (or secreted, indicated by the prefix "s") biomarker endpoints were measured by ELISA. Overt cytotoxicity to cells in confluent adherent cultures (all systems other than the BT system) was assessed by measuring total protein levels using sulforhodamine B (SRB) staining in parallel cultures at the time of biomarker measurements, indicated as SRB endpoints. For proliferation assays for adherent cell types, individual cell types are cultured at sub-confluence and relative cell numbers quantified by SRB staining at time points optimized for each system (48 h: 3C and CASM3C systems; 72 h: BT and HDF3CGF systems; 96 h: SAg system). SRB was performed by staining cells with 0.1% SRB after fixation with 10% TCA and reading wells at 560 nm.Viability and proliferation of PBMC (T cells) was quantified by Alamar Blue reduction for the SAg and BT systems. […] Then, Alamar Blue (20 uL/well) (Invitrogen, Cat DAL1100) was added for 6 h, and the plates were read with a fluorescence microplate reader at 546/580 nm (excitation/emission). […] Plates were read after 6 h.

[1] = IUF_NPC2c_oligodendrocyte_migration_120hr: Leibniz Research Institute for Environmental Medicine (IUF) 120-hour Neural Progenitor Cell Migration Assay for Oligodendrocyte Migration (NPC2c) (AID 2284297);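 note: O4-positive oligodendrocyte migration distance divided by radial glia migration distance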
Outline: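 Exposure runs 5 days from differentiation onset at 37C, seven concentrations plus solvent control, DMSO at most 0.1%, applied to primary hNPC spheres on laminin. After fixation, O4 immunostaining gives oligodendrocyte distance from the sphere core, relative to radial glia migration.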

[2] = IUF_NPC2a_radial_glia_migration_120hr: Leibniz Research Institute for Environmental Medicine (IUF) 120-hour Neural Progenitor Cell Migration Assay for Radial Glia Migration (NPC2a) (AID 2284298)
Outline: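 Migration distance in um, sphere core edge to migration-area edge, derived by nuclei-density algorithm from Hoechst images after 120 h compound exposure. Primary hNPC spheres differentiated on poly-D-lysine/laminin in N2 medium, 37C; medium half-replaced day 3.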

[3] = IUF_NPC2a_radial_glia_migration_72hr: Leibniz Research Institute for Environmental Medicine (IUF) 72-hour Neural Progenitor Cell Migration Assay for Radial Glia Migration (NPC2a) (AID 2284299)
Outline: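 Primary hNPC spheres, fetal brain GW 16-19, on PDL/laminin; DMEM/F12 3:1 + 1% N2. Compound dosed day 0, 7 conc. + SC, half-medium refresh day 3. 72 h brightfield, migration distance core-to-front (um), 4 directions averaged.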

[4] = IUF_NPC2b_neuronal_migration_120hr: Leibniz Research Institute for Environmental Medicine (IUF) 120-hour Neural Progenitor Cell Migration Assay for Neuron Migration (NPC2b) (AID 2284300)
Outline: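 TUBB3-positive neurons are imaged after 120 h of differentiation, and their mean distance from the sphere edge is normalised to radial glia migration. Single 0.3 mm fetal hNPC spheres on poly-D-lysine/laminin received 7 compound concentrations, ≤0.1% DMSO, refreshed at day 3.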

[5] = IUF_NPC3_neuronal_differentiation_120hr: Leibniz Research Institute for Environmental Medicine (IUF) 120-hour Neuronal Differentiation Assay (NPC3) (AID 2284301)
Outline: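 Primary human fetal neural progenitor spheres (GW 16-19, 0.3 mm) plated on poly-D-lysine/laminin in N2 medium, exposed from day 0 for 120 h with half-medium refresh at day 3. TUBB3+ cells as percent of Hoechst nuclei in migration area; DMSO baseline.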

[6] = IUF_NPC4_neurite_length_120hr: Leibniz Research Institute for Environmental Medicine (IUF) 120-hour Neuronal Morphology Assay for Neurite Length (NPC4) (AID 2284302)
Outline: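 Human fetal cortex (GW 16-19) neural progenitor spheres, 0.3 mm, were plated on poly-D-lysine/laminin in N2 differentiation medium and exposed from day 0 for 120 h, half-feeding at day 3. Mean TUBB3+ neurite length (µm) came from skeletonized images, relative to DMSO.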

[7] = IUF_NPC4_neurite_area_120hr: Leibniz Research Institute for Environmental Medicine (IUF) 120-hour Neuronal Morphology Assay for Neurite Area (NPC4) (AID 2284305; active = hit-call score of the fitted dose curve at least 0.9, where 1 is the maximum)
Outline: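 Human fetal cortex-derived neural progenitor spheres (0.3 mm, GW 16-19) plated on poly-D-lysine/laminin in N2 differentiation medium and exposed from day 0 for 120 h across 7 concentrations plus solvent control. Neurite area is mean pixel area per TUBB3-positive neuron via skeletonization, analysed relative to DMSO.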

[8] = IUF_NPC2-5_cytotoxicity_72hr: Cytotoxicity Assessment at 72 hours in the Leibniz Research Institute for Environmental Medicine (IUF) Neural Progenitor Cell Migration and Differentiation Assay for Cytotoxicity (NPC2-5) (AID 2284306; active = hit-call score of the fitted dose curve at least 0.9, where 1 is the maximum;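 note: LDH release into supernatant measured by resorufin fluorescence marking membrane damage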)
Outline: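 Human fetal (GW 16-19) neural progenitor spheres, 0.3 mm, plated on poly-D-lysine/laminin in N2 differentiation medium and exposed from day 0 to 7 concentrations plus solvent control (DMSO ≤0.1%). LDH-dependent resazurin-to-resorufin fluorescence in supernatant at 72 h.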

[9] = IUF_NPC5_oligodendrocyte_differentiation_120hr: Leibniz Research Institute for Environmental Medicine (IUF) 120-hour Oligodendrocyte Differentiation Assay (NPC5) (AID 2284304; active = hit-call score of the fitted dose curve at least 0.9, where 1 is the maximum;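 note: primary human fetal neural progenitor spheres plated to migrate and differentiate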)
Outline: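 Oligodendrocyte differentiation scored as O4-positive cells, found by CNN image analysis, as percent of Hoechst-stained nuclei in the migration area. Scoring followed 5 days of exposure of plated hNPC neurospheres differentiating in DMEM/F12 N2 medium at 37C, with compound refreshed at day 3.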

Measured: AC50

CCCCOC(=O)COC(=O)c1ccccc1C(=O)OCCCC
inactive: CD69, CD69 (gene 969)

CNC(=O)CSP(=O)(OC)OC
inactive: [1] | [2] | [3] | [4] | [5] | [6] | [7] | [8]

OC(Cc1ccccc1Cl)(Cn1[nH]cnc1=S)C1(Cl)CC1 (stereo not drawn)
inactive: [1] | [4] | [8]
active: [2] 43 µM | [3] 36 µM | [5] 17.5 µM | [6] 36.1 µM | [9] 0.507 µM | [7] 40.3 µM

O=C(Cc1ccccc1)OCCc1ccccc1
inactive: CD69, CD69 (gene 969)

CCOCn1c(-c2ccc(Cl)cc2)c(C#N)c(Br)c1C(F)(F)F
active: [2] 63.4 µM | [3] 36.6 µM | [4] 35.4 µM | [5] 5.42 µM | [6] 14.4 µM | [9] 5.56 µM | [7] 13.4 µM | [8] 50 µM
inactive: [1]

CC1(C)[C@H](C(=O)O[C@H](C#N)c2cccc(Oc3ccccc3)c2)[C@@H]1/C=C(\Cl)C(F)(F)F
inactive: [1] | [2] | [3] | [4] | [5] | [6] | [7] | [8]
active: [9] 0.983 µM

CS(=O)(=O)c1ccc(C(=O)C2C(=O)CCCC2=O)c(Cl)c1COCC(F)(F)F
inactive: [1] | [2] | [3] | [4] | [5] | [6] | [9] | [7] | [8]

CC(C)[C@@H](Nc1ccc(C(F)(F)F)cc1Cl)C(=O)OC(C#N)c1cccc(Oc2ccccc2)c1 (stereo partly drawn)
active: [5] 1.92 µM | [9] 3.8 µM
inactive: [1] | [2] | [3] | [4] | [6] | [7] | [8]

O=S1OC[C@@H]2[C@H](CO1)[C@]1(Cl)C(Cl)=C(Cl)[C@@]2(Cl)C1(Cl)Cl (stereo partly drawn)
active: [9] 0.789 µM
inactive: [1] | [2] | [3] | [4] | [5] | [6] | [7] | [8]

Cc1ccccc1OP(=O)(Oc1ccccc1C)Oc1ccccc1C
active: [2] 10 µM | [9] 6.47 µM
inactive: [1] | [3] | [4] | [5] | [6] | [7] | [8]

OCCCCO
inactive: CD69, CD69 (gene 969)

Cc1cc(C(F)(C(F)(F)F)C(F)(F)F)ccc1NC(=O)c1cccc(I)c1C(=O)NC(C)(C)CS(C)(=O)=O
active: [9] 4.22 µM
inactive: [1] | [2] | [3] | [4] | [5] | [6] | [7] | [8]
